High-throughput results deposited in PubChem BioAssay by several laboratories.
Sampled rows, rich in hits. Any-hit rate of the full collection: about 32%.
CYP2C19 act – activators of human cytochrome P450 2C19. P33261. recombinant CYP2C19, luciferin-H EGE luminescence; hits give high values; 0 = fully inhibited enzyme, 1 = untreated enzyme. activation factor at 5 µM. 96,000 tested, under 10 active;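 active means activation factor of at least 2 at 5 µM in the primary screen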;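 further: 0 = wells with 2.5 mM tranylcypromine and 1 = vehicle-only wells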
PostGolgi ctrl – inhibits growth of the yeast control strain; efflux-deficient yeast background strain, growth absorbance A615, 16 h; inhibition, % at 10 µM; 5% of 98,000 active
CYP2C19 inh – inhibitors of human CYP2C19. CYP2C19 Supersomes, luciferin-H EGE luminescence, 30 min. inhibition, % at 5 µM. 21% of 96,000 active;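 active means CYP2C19 inhibition above a set limit at 5 µM in the primary screen, cut at about 50% in these data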;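 further: plate controls were negative control wells for no effect and 2.5 mM tranylcypromine positive control for full effect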
PostGolgi yeast – growth inhibition of a yeast mutant, post-Golgi transport screen; post-Golgi transport phenotypic cell assay; inhibition, % at 10 µM; 0.9% of 98,000 active; AID 739;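 further: yeast cells grown in 1536-well plates; yeast grown about 18 h at 30C before absorbance read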
CYP2C9 act – activators of human CYP2C9; AID 1024; recombinant CYP2C9, luciferin-H conversion, luminescence; hits give high values; factor 1 = untreated enzyme, 0 = blocked; 1.4% of 96,000 active; P11712; activation factor at 5 µM;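 active means activation factor of 2 or more for CYP2C9 at a 5 µM dose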;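 further: 0 = sulfaphenazole-blocked wells and 1 = vehicle-only wells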
Target sequence (P11712 whole entry, looked up): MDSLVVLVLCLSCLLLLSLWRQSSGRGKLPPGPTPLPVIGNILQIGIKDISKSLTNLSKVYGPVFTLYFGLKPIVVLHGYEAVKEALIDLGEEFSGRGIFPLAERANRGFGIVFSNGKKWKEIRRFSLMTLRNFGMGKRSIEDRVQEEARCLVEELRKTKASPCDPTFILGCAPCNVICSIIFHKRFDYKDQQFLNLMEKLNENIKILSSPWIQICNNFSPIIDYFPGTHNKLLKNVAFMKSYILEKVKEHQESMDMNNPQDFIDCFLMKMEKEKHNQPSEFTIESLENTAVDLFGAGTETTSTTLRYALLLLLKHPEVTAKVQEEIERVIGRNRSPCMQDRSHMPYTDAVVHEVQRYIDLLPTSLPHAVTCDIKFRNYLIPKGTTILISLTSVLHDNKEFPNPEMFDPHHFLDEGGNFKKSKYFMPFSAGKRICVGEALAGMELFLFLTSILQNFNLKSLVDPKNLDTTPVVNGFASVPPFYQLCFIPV
CYP2C9 inhib – inhibitors of human CYP2C9; P11712; CYP2C9 Supersomes, luciferin-H conversion, luminescence; inhibition, % at 5 µM; 20% of 96,000 active;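 active means blocking of liver enzyme CYP2C9 beyond about 50% at 5 µM, limit read from the data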
An asterisk follows results filed as active; . = not tested or not shown. Unless noted, no stated cut-off is given here; in the data, active means inhibition above about 30%; inactive means the rest.

SMILES | CYP2C19 act | PostGolgi ctrl | CYP2C19 inh | PostGolgi yeast | CYP2C9 act | CYP2C9 inhib
CC1Oc2ccccc2N(Cc2ccccc2F)C1=O (stereo not given) | 0.1 | 9 | 90* | 19 | 0.3 | 67*
O=C(Nc1ccc(OC(=O)c2ccco2)cc1)c1ccco1 | . | 0 | . | -1 | . | .
Cc1ccc(CCNC(=O)CS(=O)Cc2nc(-c3cccc(C)c3)oc2C)cc1 (stereo not given) | 0.4 | 10 | 64* | 1 | 0.3 | 70*
CCCC(=O)N(c1ccc(OCC)cc1)C1C=CS(=O)(=O)C1 (stereo not given) | 0.4 | 14 | 63* | 5 | 0.5 | 46
COc1ccccc1-c1nc(-c2ccc(Br)cc2)no1 | 1 | 8 | -1 | 1 | 1.2 | -16
C=CCSc1nnc(NC(=O)CSc2nc3ccccc3o2)s1 | 0.4 | 3 | 59* | 7 | 0.2 | 82*
COc1ccc(CNc2oc(-c3ccccc3)nc2C#N)cc1 | 0.7 | 13 | 27 | 9 | 0.2 | 84*
COc1cc(Nc2ccccc2Cl)c([N+](=O)[O-])nc1[N+](=O)[O-] | 0.2 | 27 | 81* | 18 | 0.9 | 8
Cc1c(NC(=O)C2CCCN(S(=O)(=O)c3cnc[nH]3)C2)c(=O)n(-c2ccccc2)n1C (stereo not given) | 1.1 | 7 | -10 | -5 | 1.1 | -7
CNC(C)c1cc(OC)ccc1OC (stereo not given) | 0.9 | -3 | 13 | 8 | 1 | 2
CCc1nnc(NC(=O)c2ccc(COc3ccc(C)cc3)o2)s1 | 0.9 | 1 | 14 | -3 | 0.5 | 47
O=C1c2ccccc2CN1CCNS(=O)(=O)c1ccc2ccccc2c1 | 0.7 | -1 | 30 | 2 | 2.5* | -154
CCCS(=O)(=O)N1CCC(C(=O)NCCN(C)Cc2ccccc2)CC1 | 1 | -13 | -2 | -7 | 1 | -2
Cc1cc(C(=O)CSc2nc3ccccc3[nH]2)c(C)n1CC1CCCO1 (stereo not given) | 0.5 | 2 | 54* | -8 | 0.4 | 56*
CCOC(=O)Cc1csc(NC(=O)c2cc3c(s2)CCCC3)n1 | 0.7 | 9 | 27 | -16 | 0.4 | 64*
Cc1nc(CN2CCN(C(=O)c3ccc(Br)cc3)CC2)cs1 | 0.9 | 12 | 14 | 0 | 1.2 | -16
COc1ccc(Cl)cc1-n1c(=S)sc2c(=O)[nH]c(SCC(=O)NCC3CCCO3)nc21 (stereo not given) | 1 | 1 | 3 | 4 | 0.5 | 53*
CC1(C)CC(=O)C2=C(C1)OC(N)=C(C#N)C21C(=O)N2CCCc3cccc1c32 (stereo not given) | 1 | 34* | -1 | -6 | 0.8 | 17
Cc1cc(NC(=O)c2cc3n(n2)C(C(F)(F)F)CC(c2ccco2)N3)no1 (stereo not given) | 0.9 | -3 | 13 | -5 | 0.5 | 51*
CCCCN(CCCNC(=O)C1CCN(S(=O)(=O)CC)CC1)c1ccccc1 | . | -6 | . | -5 | . | .
Cc1ccccc1C(=O)/C=C1\NC(=O)CS1 | 0.9 | 5 | 7 | 11 | 0.8 | 15
CCc1cc2c(NCCN3CCCCC3)ncnc2s1 | 0.7 | 26 | 27 | -7 | 1 | 2
Cc1cc(C(=O)CSc2nc3ccccc3[nH]2)c(C)n1C | 0.1 | 7 | 87* | 11 | 0.4 | 60*
Cc1cccc(NC(=O)Cn2c(=O)n(CCC(=O)NC3CCCC3)c(=O)c3ccccc32)c1 | 0.8 | 17 | 17 | 5 | 0.8 | 18
Cc1nc2c(n1C1CCCCC1)C(=O)c1ccccc1C2=O | 0.2 | 14 | 81* | 6 | 0.4 | 55*
SMILES | CYP2C19 act | PostGolgi ctrl | CYP2C19 inh | PostGolgi yeast | CYP2C9 act | CYP2C9 inhib
CCc1nc2cc(Cl)c(Cl)cc2[nH]1 | 0.4 | 16 | 59* | 30 | 0.8 | 25
O=S(=O)(c1ccc2ccccc2c1)N1C=CC(C(F)(F)F)=NCC1 | 0.6 | -3 | 35 | 1 | 1.6 | -60
CC(=O)COc1ccc2c(C)c(C)c(=O)oc2c1 | 0.9 | 17 | 10 | -1 | 0.9 | 14
O=C(Cn1[nH]c(=O)c2ccccc2c1=O)OCC(=O)N1CCc2ccccc2C1 | 1.1 | -1 | -12 | 1 | 1 | -2
COc1ccc(S(=O)(=O)n2cnc3cc(C)c(C)cc32)cc1 | 0 | 5 | 96* | -6 | 0.1 | 87*
CCCn1cc(S(=O)(=O)CC(=O)Nc2ccc(OCC)cc2)c2ccccc21 | 0.8 | 15 | 24 | -4 | 0.7 | 30
O=C1c2ccccc2C(=O)N1CC1=CCS(=O)(=O)C1 | 1 | 0 | 0 | 0 | 1.3 | -26
CC(OC(=O)c1cccs1)C(=O)NCc1ccccc1 (stereo not given) | 0 | -5 | 98* | 0 | 0.2 | 77*
C=CCOn1c(=O)c(-c2ccc(OC)c(OC)c2)[n+]([O-])c2ccccc21 | 1.1 | 7 | -6 | 6 | 1 | 1
CN(Cc1ccccc1)C(NC(=O)c1ccccc1)C(Cl)(Cl)Cl (stereo not given) | 0.7 | 35* | 31 | 9 | 0.5 | 47
CCOc1ccc(-c2[nH]nc3c2C(c2ccc4c(c2)OCO4)C(C#N)=C(N)O3)cc1OC (stereo not given) | 0.7 | 4 | 31 | -2 | 0.6 | 42
CN(C)CCNC=C(C(=O)Nc1ccc(Cl)cc1Cl)C(=O)Nc1ccc(Cl)cc1Cl | 0.8 | 99* | 16 | 40* | 0.6 | 43
Cc1cc(C)c(S(=O)(=O)Nc2ccc(OCC(=O)O)cc2)c(C)c1 | 0.8 | 41* | 22 | 6 | 0.6 | 38
CC1CCN(c2ncnc3nc[nH]c23)CC1 | 1 | 13 | -2 | -15 | 0.9 | 6
O=C(NCc1ccc(F)cc1)C(c1ccncc1)N(C(=O)c1csnn1)C1CC1 (stereo not given) | 0.5 | 9 | 54* | 0 | 0.8 | 19
O=C(CCSCCc1ccccn1)Nc1ccc(Cl)cn1 | 0.8 | -2 | 24 | -2 | 0.8 | 24
O=C(CSc1nc(-c2ccco2)cc(C(F)(F)F)n1)Nc1ccc2c(c1)CCC2 | 0.9 | 2 | 12 | 16 | 0.6 | 36
COc1ccc(CN2CCCCC2C)c(C)c1C (stereo not given) | 0.8 | 6 | 18 | 5 | 1 | 1
O=S(=O)(Nc1nc2ccccc2s1)c1ccc(Cl)s1 | 0.3 | 31* | 65* | 8 | 0 | 95*
CCOC(=O)C1CCCN(c2c(NCCN(CC)c3ccccc3)c(=O)c2=O)C1 (stereo not given) | 0.3 | -8 | 68* | -2 | 0.7 | 27
COc1ccc2[nH]c(=O)c(CN(CCN(C)C)C(=O)NCc3ccccc3)cc2c1 | 1 | -3 | 3 | -5 | 0.9 | 8
O=C(CCc1nc(-c2ccccc2)no1)N1CCCC1 | 0.8 | 10 | 24 | -1 | 0.8 | 16
